SMILES strings stand for the structures. Values joined by “and” are separate entries in the source; they are usually repeats but may differ in a detail not shown here. Equal values may be shown once. Records with an inconclusive call do not appear. Active and inactive are the calls of the source. Calls come from the whole dose curve; as a rule, active = well fitted curve in the direction sought with a large enough effect; inconclusive = small, poorly fitted or top-dose-only effect, or another doubt; inactive = no such curve, though single readings can be large or run the other way.
% is set by controls: 0 for no effect and ±100 for the full control effect.

The experiment is described as follows: qHTS Assay for Identifying Gametocytocidal Compounds (AID 743244).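 Note: actives lower the fluorescent signal which means gametocytes are killed.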 As to conditions: P. falciparum 3D7 stage III-V gametocytes, alamarBlue, 72 h; max response: active compounds read low. Summed up:
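Compounds are pinned into medium, gametocytes (stage III–V, 3D7, 20,000 cells/well) added, and plates held 72 h at 37 °C in 5% CO2. AlamarBlue follows for 24 h before fluorescence reading.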
For `CC(C)(C(=O)O)c1ccc(C(O)CCCN2CCC(C(O)(c3ccccc3)c3ccccc3)CC2)cc1` (configuration not stated), the max response was -3.24% (inactive) and 8.77% (inactive).
In the case of `O=C(O)Cc1sc(-c2ccccc2)nc1-c1ccc(Cl)cc1` it was -5.46% (inactive) and 46.6% (inactive) and 14.6% (inactive); in that of `[O-][n+]1cccc(CO)c1`, -4.23% (inactive).
In the case of `C[C@]12CC[C@@H]3c4ccc(O)cc4CC[C@H]3[C@@H]1CCC2=O` it was -6.45% (inactive) and 30.5% (inactive); in that of `CN1[C@@H]2CC[C@H]1CC(OC(=O)C(O)c1ccccc1)C2` (some centres not stated), -8.53% (inactive) and 3.5% (inactive) and -4.14% (inactive); in that of `O=C1c2c(O)cccc2Cc2cccc(O)c21`, 12% (inactive).
The value for `NC(=O)c1ncn([C@@H]2O[C@H](CO)[C@@H](O)[C@H]2O)n1` was -2.06% (inactive) and 29.2% (inactive).
For `C[C@]12C[C@H](O)[C@H]3[C@@H](CCC4=CC(=O)CC[C@@]43C)[C@@H]1CC[C@@H]2C(=O)CO`, the max response is -3.84% (inactive) and -1.24% (inactive).
In the case of `CC(C)C(=O)c1c(C(C)C)nn2ccccc12` it was -11.3% (inactive) and 12.6% (inactive); in that of `CC(C)c1c(C(=O)Nc2ccccc2)c(-c2ccccc2)c(-c2ccc(F)cc2)n1CC[C@@H](O)C[C@@H](O)CC(=O)O`, -14.7% (inactive); in that of `CCN(CC)CCOC(=O)C1(C2CCCCC2)CCCCC1`, 0.472% (inactive) and 32.4% (inactive).
In the case of `CN(C)CCOC(C)(c1ccccc1)c1ccccn1` (configuration not stated) it was 7.8% (inactive).
